PubChem BioAssay
The source made the active and inactive calls. Unless noted, the rule behind the calls is not given here.

Columns and labels:
[1] = HepG2 liver cancer cell viability effects, profiling panel, resazurin fluorescence, 24 h, PK04 Diversity Set (AID 1172); details: higher = more signal
[2] = basal S. cerevisiae growth modulation, no modifier, primary screen, OD600, strain BY4716, 24 h, basal condition (AID 1173); details: OD600, 24 h, higher = more signal, called active from +8 up or from −8 down
[3] = MM1S myeloma cell viability, profiling panel, resazurin fluorescence, basal, 24 h, PK04 Diversity Set (AID 1174); details: higher = more signal, called active from +8 up or from −8 down;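 note: MM1S multiple myeloma cell line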
[4] = biological target: Dihydroorotate dehydrogenase (quinone), mitochondrial (Plasmodium falciparum (isolate 3D7)) (UniProt Q08210); assay: PfDHODH enzyme inhibitors, primary screen, biochemical, C-terminal His tag, absorbance 600 nm (AID 1175); details: DCIP absorbance 600 nm, higher = more signal, called active from +8 up or from −8 down;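 note: recombinant parasite enzyme with a five histidine tag at its C terminus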
Chain of Dihydroorotate dehydrogenase (quinone), mitochondrial (Plasmodium falciparum (isolate 3D7)) (Q08210 whole entry, looked up): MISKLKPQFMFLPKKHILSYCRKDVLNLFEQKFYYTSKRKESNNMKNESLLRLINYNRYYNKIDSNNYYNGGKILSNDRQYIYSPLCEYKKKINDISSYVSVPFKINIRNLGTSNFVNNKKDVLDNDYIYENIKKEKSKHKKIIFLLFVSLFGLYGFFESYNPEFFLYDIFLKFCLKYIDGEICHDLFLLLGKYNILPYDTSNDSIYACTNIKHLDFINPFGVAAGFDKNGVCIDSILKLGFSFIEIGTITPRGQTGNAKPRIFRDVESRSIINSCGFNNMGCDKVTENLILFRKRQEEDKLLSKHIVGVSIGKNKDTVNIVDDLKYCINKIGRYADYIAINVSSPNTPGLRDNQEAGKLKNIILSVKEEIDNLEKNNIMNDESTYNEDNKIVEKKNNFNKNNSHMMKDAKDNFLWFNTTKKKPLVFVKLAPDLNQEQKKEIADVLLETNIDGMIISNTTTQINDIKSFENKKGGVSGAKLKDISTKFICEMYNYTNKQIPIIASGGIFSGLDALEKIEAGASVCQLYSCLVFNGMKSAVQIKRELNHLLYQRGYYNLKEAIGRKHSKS

[5] = P. aeruginosa biofilm formation inhibitors, primary screen, strain PAO1, LB-PBS medium, absorbance 600 nm (AID 1176); details: P. aeruginosa PAO1 growth/biofilm, A600, 12 h; higher = more signal
[6] = S. cerevisiae RM11-1a growth modifiers, primary screen, strain RM11-1a, OD600, basal, 24 h (AID 1177); details: OD600, 24 h, higher = more signal, called active from +8 up or from −8 down;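 note: cultures grown under basal conditions with no added stressor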
[7] = E. coli acrAB mutant growth effects, primary screen, E. coli filamentation inducers, strain DRC39, OD650, 24 h (AID 1178); details: higher = more signal, called active from +8 up or from −8 down;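 note: growth measured as culture turbidity by optical density at 650 nm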
[8] = E. coli acrAB mutant growth effects, primary screen, E. coli filamentation inducers, strain DRC39, OD650, 48 h (AID 1179);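 note: screen aims at cell division blockers that make cells filament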; details: E. coli DRC39 delta-acrAB growth, higher = more signal, called active from +8 up or from −8 down
[9] = RPMI8226 myeloma cell viability, profiling panel, resazurin fluorescence, basal, 24 h, PK04 Diversity Set (AID 1180); details: higher = more signal;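 note: RPMI8826 multiple myeloma cell line at 5000 cells per well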
[10] = biological target: E3 ubiquitin-protein ligase XIAP (Homo sapiens) (UniProt P98170); assay: XIAP binders, primary screen, biophysical, small-molecule microarray, fluorescence 635 nm (AID 1181); details: small-molecule microarray binding, higher = more signal;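 note: score merges 667 nm emission and signal to noise over triplicate slides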
Chain of E3 ubiquitin-protein ligase XIAP (Homo sapiens) (P98170 whole entry, looked up): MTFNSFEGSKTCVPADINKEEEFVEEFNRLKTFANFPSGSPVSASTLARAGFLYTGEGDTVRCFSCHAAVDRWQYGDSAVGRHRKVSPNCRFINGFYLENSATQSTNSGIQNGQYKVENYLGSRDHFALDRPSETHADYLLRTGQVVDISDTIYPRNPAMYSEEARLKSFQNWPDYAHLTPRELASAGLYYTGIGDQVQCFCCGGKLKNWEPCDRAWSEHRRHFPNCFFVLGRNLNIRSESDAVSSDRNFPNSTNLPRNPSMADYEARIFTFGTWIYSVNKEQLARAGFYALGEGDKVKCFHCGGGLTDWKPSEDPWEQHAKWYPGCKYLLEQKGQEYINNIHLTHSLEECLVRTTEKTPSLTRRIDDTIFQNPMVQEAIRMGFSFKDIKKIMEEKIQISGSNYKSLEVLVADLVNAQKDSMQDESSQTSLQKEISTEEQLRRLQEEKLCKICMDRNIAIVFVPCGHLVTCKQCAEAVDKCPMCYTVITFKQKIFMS

[11] = test system: XIP peptide (Xip251-270) binding; assay: small-molecule binders of XIP peptide, primary screen, biochemical, small-molecule microarray, fluorescence 635/667 nm, 0.1 µg/mL protein (AID 1182); details: fluorescent protein binding, 635 nm, higher = more signal, called active from +8 up or from −8 down
XIP peptide (Xip251-270) = assay: small-molecule binders of XIP peptide, primary screen, biochemical, small-molecule microarray, fluorescence 635/667 nm, 0.5 µg/mL protein (AID 1183); details: small-molecule microarray binding, fluorescence 635 nm; higher = more signal
[12] = Plasmodium falciparum growth inhibition, primary screen, strain 3D7, DAPI fluorescence, 100 nL (AID 1184);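 note: parasites grown inside human red blood cells in medium with human serum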; details: P. falciparum 3D7 growth, 3 d, higher = more signal
[13] = biological target: Homeobox protein Hox-A13 (Mus musculus) (UniProt Q62424); assay: inhibitors of HoxA13-DNA binding, primary screen, biochemical, fluorescence polarization, labeled oligonucleotide (AID 1185); details: 15 min, higher = more signal, called active from +8 up or from −8 down
Chain of Homeobox protein Hox-A13 (Mus musculus) (Q62424 whole entry, looked up): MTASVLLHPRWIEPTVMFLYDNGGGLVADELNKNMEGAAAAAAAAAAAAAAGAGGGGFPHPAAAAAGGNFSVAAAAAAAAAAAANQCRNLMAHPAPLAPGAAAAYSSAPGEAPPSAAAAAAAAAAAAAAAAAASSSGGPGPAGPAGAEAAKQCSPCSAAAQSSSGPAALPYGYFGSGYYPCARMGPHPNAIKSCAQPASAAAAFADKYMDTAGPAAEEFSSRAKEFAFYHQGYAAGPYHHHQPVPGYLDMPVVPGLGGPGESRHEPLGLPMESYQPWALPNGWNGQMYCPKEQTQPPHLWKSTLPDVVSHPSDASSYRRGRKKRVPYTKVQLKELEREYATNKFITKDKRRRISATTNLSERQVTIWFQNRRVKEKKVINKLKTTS

[14] = inhibitors of hydroxyurea-induced Chk1 phosphorylation, primary screen, imaging, HeLa, phospho-Chk1 antibody, percent positive cells (AID 1186); details: hydroxyurea-induced phospho-Chk1 immunofluorescence imaging, higher = more signal
[15] = inhibitors of hydroxyurea-induced Chk1 phosphorylation, primary screen, imaging, HeLa, phospho-Chk1 nuclear intensity (AID 1187); details: hydroxyurea-induced phospho-Chk1 immunofluorescence imaging, higher = more signal

Row | SMILES | z-score [1] | z-score [2] | z-score [3] | composite z-score [4] | z-score [5] | z-score [6] | z-score [7] | z-score [8] | z-score [9] | composite z-score [10] | composite z-score [11] | composite z-score (XIP peptide (Xip251-270)) | z-score [12] | z-score [13] | z-score [14] | z-score [15]
1 | COC(=O)C=C(CC(O)c1cccc(Cl)c1)OC (centres undefined) | -0.0421 | -11.9 (active) | 0.427 (inactive) | -1 (inactive) | -1.07 (inactive) | -1.85 (inactive) | -0.246 (inactive) | 0.861 (inactive) | -0.219 | -0.169 | 0.633 (inactive) | 0.744 | -0.0951 | -1.42 (inactive) | -1.22 (inactive) | -1.18 (inactive)
2 | COCCCNC(=O)[C@@]1(Cc2ccccc2N=[N+]=[N-])N=C(c2ccc(OCCCO)cc2)O[C@H]1c1ccccc1N=[N+]=[N-] | -0.993 | -0.181 (inactive) | -2.32 (inactive) | 1.21 (inactive) | 0.454 (inactive) | 1.83 (inactive) | 0.478 (inactive) | -0.607 (inactive) | -1.99 | 0.323 | 0.0041 (inactive) | 0.771 | -2.43 | -2.81 (inactive) | -0.559 (inactive) | -0.225 (inactive)
3 | COCCOC(=O)N1C(=O)[C@@]2(c3cc(C#CC4=CCCCC4)ccc31)[C@H](C(=O)N1CCc3cc(OC)c(OC)cc3C1)[C@H]1C(=O)O[C@H](c3ccccc3)[C@H](c3ccccc3)N1[C@@H]2c1ccc(OCCO)cc1 | 0.149 | 1.18 (inactive) | 0.516 (inactive) | -0.352 (inactive) | 3.64 (inactive) | 1.38 (inactive) | 0.14 (inactive) | -0.316 (inactive) | 0.492 | -0.139 | 0.173 (inactive) | 0.383 | -2.09 | 3.59 (inactive) | 0.206 (inactive) | 0.631 (inactive)
4 | O=C1c2ccccc2[C@](Cc2ccccc2I)(C(=O)NC2CC2)[C@H](c2ccc(CO)cc2)N1Cc1ccccc1 | 0.621 | 0.401 (inactive) | 0.414 (inactive) | 0.159 (inactive) | 0.14 (inactive) | -0.377 (inactive) | -0.0358 (inactive) | 0.0388 (inactive) | 0.535 | -0.0663 | 0.534 (inactive) | 0.63 | -0.35 | -5.1 (inactive) | 0.0675 (inactive) | -0.345 (inactive)
5 | O=C1O[C@H](c2ccccc2)[C@H](c2ccccc2)N2[C@H]1[C@@H](C(=O)O)[C@]1(C(=O)Nc3ccc(C#CC4=CCCCC4)cc31)[C@H]2c1ccccc1OCCO | -1.19 | -1.17 (inactive) | -5.12 (inactive) | -6.35 (inactive) | 2.36 (inactive) | 1.73 (inactive) | -0.0532 (inactive) | 0.0958 (inactive) | -6.63 | -0.102 | 0.746 (inactive) | 0.745 | -1.86 | -2.65 (inactive) | 0.144 (inactive) | -0.0653 (inactive)
6 | O=C1c2ccccc2[C@@]2(Cc3ccccc3N(CCN3CCOCC3)C2=O)[C@H](c2ccc(CO)cc2)N1Cc1ccccc1 | -0.864 | -0.187 (inactive) | 0.757 (inactive) | -4.94 (inactive) | 0.168 (inactive) | 0.167 (inactive) | 0.839 (inactive) | 1.61 (inactive) | 0.386 | -0.278 | -0.178 (inactive) | 0.206 | -0.119 | -0.421 (inactive) | -0.305 (inactive) | -0.0278 (inactive)
7 | N#Cc1ccc(NN2C(C(O)c3c(F)cccc3Cl)C=CC3C(=O)N(c4ccccc4)C(=O)C32)cc1 (centres undefined) | -1.31 | 0.566 (inactive) | -0.392 (inactive) | 1.67 (inactive) | 1.01 (inactive) | -0.0762 (inactive) | -0.731 (inactive) | -0.445 (inactive) | -0.739 | 0.585 | 0.817 (inactive) | 0.748 | -0.677 | 0.238 (inactive) | 0.0345 (inactive) | 0.0457 (inactive)
8 | CCOC(=O)[C@H]1C/C=C/C[C@H](C(=O)OCC)C(=O)O[C@H]2[C@@H](OC)O[C@H](CO)[C@@H](OC(=O)Nc3ccc(C#N)cc3)[C@@H]2OC1=O | -4.61 | 0.516 (inactive) | -8.87 (active) | -1.26 (inactive) | 1.94 (inactive) | -0.166 (inactive) | 1.1 (inactive) | 1.58 (inactive) | -7.15 | 0.122 | 1.09 (inactive) | 0.84 | -2.07 | -1.69 (inactive) | -0.892 (inactive) | -1.88 (inactive)
9 | CCCC[C@@H]1C[C@H]1[C@@H](NC(=O)c1ccco1)c1ccc(C(=O)OC)cc1 | -0.351 | 0.788 (inactive) | -0.184 (inactive) | -0.271 (inactive) | 0.812 (inactive) | -0.716 (inactive) | -1.03 (inactive) | -0.489 (inactive) | -0.826 | 0.104 | -0.687 (inactive) | -0.16 | -0.941 | 0.198 (inactive) | 0.29 (inactive) | 0.0944 (inactive)
